The source of these data is PubChem BioAssay AID2284202 (EPA ToxCast).

Activity calls are given as the source filed them. How the source made its calls: active means hit-call score of the fitted dose curve at least 0.9, where 1 is the maximum; inactive means score below 0.9.

As a reminder, the AC50 is the midpoint of the concentration-response curve, whichever way the signal moves.

Chain of human Dopamine Transporter (DAT), SLC6A3 (gene 6531) (Q01959 whole entry, looked up): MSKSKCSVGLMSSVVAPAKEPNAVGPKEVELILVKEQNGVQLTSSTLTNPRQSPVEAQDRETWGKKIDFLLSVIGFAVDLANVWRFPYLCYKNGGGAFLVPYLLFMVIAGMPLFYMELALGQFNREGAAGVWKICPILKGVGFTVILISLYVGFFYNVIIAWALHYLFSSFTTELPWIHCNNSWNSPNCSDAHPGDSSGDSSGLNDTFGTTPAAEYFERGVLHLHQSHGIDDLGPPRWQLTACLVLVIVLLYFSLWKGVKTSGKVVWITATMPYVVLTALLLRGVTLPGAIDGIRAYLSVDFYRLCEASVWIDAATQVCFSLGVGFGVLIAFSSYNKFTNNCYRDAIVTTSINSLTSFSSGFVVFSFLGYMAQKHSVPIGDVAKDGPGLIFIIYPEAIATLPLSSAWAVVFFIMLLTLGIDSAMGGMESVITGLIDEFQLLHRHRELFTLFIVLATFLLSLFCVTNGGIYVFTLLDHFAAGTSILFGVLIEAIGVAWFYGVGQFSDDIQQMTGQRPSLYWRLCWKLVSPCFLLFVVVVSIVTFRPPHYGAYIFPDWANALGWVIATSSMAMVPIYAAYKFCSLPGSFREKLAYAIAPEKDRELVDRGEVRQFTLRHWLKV

For the assay, the target named is human Dopamine Transporter (DAT), SLC6A3 (gene 6531) (UniProt Q01959). Kind of assay: ERF_FR_TR_hSLC6A3: Eurofins (ERF) Radioligand Binding LeadHunter Assay for human Dopamine Transporter (DAT) Antagonism, conducted at France lab site. As to the method:
ERF_FR_TR_hSLC6A3 is a biochemical, single-readout assay that uses extracted gene-proteins in a cell-free assay. Measurements were taken 2 hour after chemical dosing in a 96-well plate. See DAT Human Dopamine Transporter Binding (Antagonist Radioligand) Assay, Cerep.ERF_FR_TR_hSLC6A3 is an assay component calculated from the ERF_FR_TR_hSLC6A3 assay. It is designed to measure radioligand binding using a type of binding reporter as detected by scintillation counting with radiometry technology.Data from the assay component ERF_FR_TR_hSLC6A3 was analyzed at the assay endpoint, ERF_FR_TR_hSLC6A3, in the positive analysis fitting direction relative to DMSO as the negative control and baseline of activity. Using a type of binding reporter, loss-of-signal activity can be used to understand changes in binding as they relate to gene SLC6A3. To generalize the intended target to other relatable targets, this assay endpoint is annotated to the transporter intended target family, where the subfamily is SLC6 / Monoamine.
Human cells are incubated for 120 minutes at 4C with [3H]BTCP (4 nM) ligand and BTCP as control inhibitor. Test Sample Requirements: Minimum for 1) Screen: 60 ul of 10 mM stock -OR- 1 mg (pre-weighed) for 10 uM final testing. 2) Dose Response: 90 ul of 10 mM stock -OR- 1 mg (pre-weighed) for a top concentration at 10 uM.
As for `COc1cc(CCC(=O)CC(=O)CCc2ccc(O)c(OC)c2)ccc1O`, the concentration at half-maximal activity (AC50) was 2970 nM (active).
For `O=C(/C=C/c1ccc(O)cc1)CC(=O)/C=C/c1ccc(O)cc1`, the AC50 was 2890 nM (active).
